# Laboratory results reported in PubChem BioAssay AID463173 (ICCB-Longwood Screening Facility, Harvard Medical School, 2010).
# Among all 52,000 compounds or so, about 1,700 (3.3%) were called active. No stated cut-off is given here; in the data, active means survival mostly below about 52% (no sharp cut-off); inactive means mostly above about 56%. What follows is part of a selection rich in actives, with near analogues and random picks from the rest.
# System: Wild type
# Experiment: growth inhibition of S. aureus wild type versus tarO mutant, primary screen, teichoic acid synthesis inhibitors, RN4220, OD600 (AID 463173)
# Conditions: S. aureus RN4220 wild type/DeltatarO growth, OD600, 18 h, hits give low values, screened at 18.75 µg/mL (by protocol)
row,SMILES,survival
1,CCOC(=O)c1ccc(N2C(=O)c3n[nH]c(-c4cccs4)c3C2c2ccc(C)cc2)cc1 (stereo unspecified),66% (inactive)
2,CCc1ccc(CNC(=O)c2c(C)oc3ncnc(N4CCOCC4)c23)cc1,133% (inactive)
3,O=C(CSc1nnc(-c2ccc(S(=O)(=O)N3CCCC3)cc2)n1CC1CCCO1)NC1CC1 (stereo unspecified),108% (inactive)
4,Cc1cccc(NC(=O)CCNS(=O)(=O)c2ccc3c(c2)CCCC(=O)N3)c1C,80% (inactive)
5,CCCCOC(=O)CSc1nnc(-c2ccc(C)cc2)o1,8% (active)
6,O=C(Cn1c(=O)n(Cc2ccco2)c(=O)c2sc3ccccc3c21)Nc1ccc(F)cc1F,84% (inactive)
7,O=C(NCc1cccc(Cl)c1)c1cc2ccc3cccnc3c2[nH]1,82% (inactive)
8,COc1ccccc1CCNC(=O)Cn1ccc2cc(S(=O)(=O)N3CCCCC3)ccc21,87% (inactive)
9,Cc1cc(Nc2ccc(Br)c(C)c2)n2nc(-c3ccco3)nc2n1,-6% (active)
10,O=C(/C=C/c1ccccc1)NC1CCSC1=O (stereo unspecified),108% (inactive)
11,Cc1cccc(C(=O)Nc2sc3c(c2C(=O)N2CCCCC2)CCC(C)C3)c1 (stereo unspecified),-1% (active)
12,CC1CCc2c(sc3nnn(Cc4ccc(F)cc4)c(=O)c23)C1 (stereo unspecified),1% (active)
13,Cc1ccc(OCC(=O)Nc2cccc(OCc3cc(=O)n4cccc(C)c4n3)c2)cc1C,124% (inactive)
14,CCOc1ccc(CCNC(=O)c2c(C)oc3ncn(C)c(=O)c23)cc1,82% (inactive)
15,COC(=O)c1ccc(CSc2nc3c([nH]c4ccccc43)c(=O)n2-c2cccc(Cl)c2)o1,71% (inactive)
16,COc1ccc(-c2noc(=O)n2Cc2ccccc2)cc1,128% (inactive)
17,COc1ccccc1C(=O)Nc1ccccc1OCc1cc(=O)n2c(C)csc2n1,81% (inactive)
18,CC(CNC(=O)c1cc2cc(S(=O)(=O)N3CCCCC3)ccc2n1C)c1ccccc1 (stereo unspecified),55% (inactive)
19,Cc1ccc(C)c(N2CCN(CCCNC(=O)c3ccc4nc(N5CCC(C)CC5)sc4c3)CC2)c1,1% (active)
20,Cc1ccccc1C(=O)Nc1sc2c(c1C(=O)N1CCCCC1)CCC(C)C2 (stereo unspecified),36% (inactive)
21,COC(=O)c1c(NC(=O)c2cc3nc(-c4ccc(Br)cc4)cc(C(F)(F)F)n3n2)sc2c1CCCC2,82% (inactive)
22,Cc1cccc(-c2nnc(SCC(=O)N3CCCc4ccccc43)o2)c1,5% (active)
23,COc1ccc(-c2nc(-c3ccccc3)c(-c3ccc(F)cc3)[nH]2)c(OC)c1C,15% (active)
24,Clc1ccc(CNc2ccccn2)cc1,98% (inactive)

row,SMILES,survival
1,COC(=O)c1ccc(Cl)cc1NC(=O)N(Cc1ccc(C)o1)C1CCN(C(C)=O)CC1,76% (inactive)
2,Oc1ccc(NCc2ccc(OCc3ccccc3)cc2)cc1,87% (inactive)
3,COc1ccc(CNC(=O)c2ccc(-c3nc(CSc4ccccc4)c(C)o3)cc2)c(OC)c1,100% (inactive)
4,Cc1ccc(C(C(=O)NC2CCCCC2)N(C)Cc2ccccc2)cc1 (stereo unspecified),-1% (active)
5,Cc1ccc2oc(=O)n(CCNC(=O)Nc3ccc(Cl)cc3)c2c1,79% (inactive)
6,CC1CCc2nc3ncn(Cc4ccccc4F)c(=O)c3cc2C1 (stereo unspecified),53% (inactive)
7,O=C(CSc1nnc(-c2ccc(Cl)cc2)c(-c2ccc(Cl)cc2)n1)NC1CCCC1,65% (inactive)
8,CCn1cc(S(=O)(=O)c2cccc(Cl)c2)c(=O)c2cc(F)c(N3CCC(C)CC3)cc21,57% (inactive)
9,Cc1ccc(C(=O)N2CCn3c4c(c5cc(C)ccc53)CCCC42)cc1 (stereo unspecified),-10% (active)
10,Cc1ccc2oc(-c3cc(NC(=O)/C=C/c4ccco4)ccc3Cl)nc2c1,25% (inactive)
11,Cc1nc(SCc2ccccc2Cl)c(C#N)c(C)c1C,-2% (active)
12,COc1cc(NC(=O)CCc2c(C)n(C)c3cc(-c4ccccc4C)nn3c2=O)cc(OC)c1OC,130% (inactive)
13,O=C(CC(c1ccccc1)c1cc(Br)ccc1O)NCC1(c2ccccc2)CCCC1 (stereo unspecified),63% (inactive)
14,CCOc1ccc(CNC(=O)c2ccc3c(c2)nc2n3CCOC2)cc1,57% (inactive)
15,CC1CCN(C(=O)C(C)Sc2nc(-c3ccccc3)cc(C(F)(F)F)n2)CC1 (stereo unspecified),-7% (active)
16,COc1ccc(CNC(=O)c2sc3nc4n(c(=O)c3c2C)CCCCC4)cc1,86% (inactive)
17,Cc1ccc(C2C=C(c3ccccc3)Nc3nc(NS(=O)(=O)c4ccccc4)nn32)cc1 (stereo unspecified),83% (inactive)
18,CC1CCN(C(=O)c2cc(-c3ccc(Br)cc3)on2)CC1,78% (inactive)
19,CCC(C)NC(=O)Cn1c(=O)n(-c2cc(OC)cc(OC)c2)c(=O)c2ccccc21 (stereo unspecified),94% (inactive)
20,COc1ccccc1Cn1cc(C(=O)c2ccc(C)cc2)c(=O)c2cc3c(cc21)OCCO3,83% (inactive)
21,COc1cc(NC(=O)Cn2cc(S(=O)(=O)c3ccccc3)c(=O)c3ccccc32)cc(OC)c1,78% (inactive)
22,Cc1ccc(S(=O)(=O)Nc2cccc(-c3ccc(N4CCC(C)CC4)nn3)c2)s1,-3% (active)
23,CC(O)c1nc2ccccc2n1Cc1ccccc1 (stereo unspecified),100% (inactive)
24,Cc1ccc(CNC(=O)c2ccc(Cn3c(SCc4ccc(F)cc4)nc4cccnc43)cc2)o1,84% (inactive)

row,SMILES,survival
1,CCOCCn1ccc2c(OCC(=O)Nc3cccc([N+](=O)[O-])c3)cccc2c1=O,128% (inactive)
2,Cn1cnc2c(=O)oc3ccc(S(=O)(=O)N4CCN(c5cccc(C(F)(F)F)c5)CC4)cc3c21,120% (inactive)
3,CC(=O)c1cccc(NC(=O)CCCSc2nc(-c3ccco3)cc(C(F)(F)F)n2)c1,52% (inactive)
4,COc1cc(C2c3c(-c4c(C)cc(C)cc4O)n[nH]c3C(=O)N2Cc2ccco2)cc(OC)c1OC (stereo unspecified),98% (inactive)
5,COc1cccc(C(=O)NC2CCCC2)c1,103% (inactive)
6,CCOc1ccc(-c2cnc(NCc3ccc(C(F)(F)F)cc3)n2C)cc1,-12% (active)
7,CCCCn1c(SCC(=O)c2ccccc2)nc2sc3c(c2c1=O)CCCC3,62% (inactive)
8,Cc1cccc(OC(=O)c2snnc2C)c1C,80% (inactive)
9,O=C(CSc1nc2cc(C(=O)NC3CCCC3)ccc2c(=O)n1CC1CCCO1)c1ccc(F)cc1 (stereo unspecified),70% (inactive)
10,CC(C)N(C(=O)CSc1nc2ccc(Cl)cc2[nH]1)c1ccccc1,81% (inactive)
11,O=C(Nc1cccc(F)c1)c1ccc2oc(=O)n(Cc3ccccc3)c2c1,81% (inactive)
12,COc1cc2c(cc1OC)C(COc1ccc(F)cc1)N(C(=O)c1ccc(S(=O)(=O)N3CCCC3)cc1)CC2 (stereo unspecified),88% (inactive)
13,O=C(O)CCC(=O)NC(c1ccccc1)c1ccccc1,108% (inactive)
14,Cc1cc(C)cc(NC(=O)N2CCN(C(=O)c3nsc4ccccc34)CC2)c1,78% (inactive)
15,COc1cc2ccccc2cc1C(=O)Nc1cccc(-c2nc3ccccc3o2)c1,1% (active)
16,CCOc1ccc(-c2cc3c(=O)n(CC(=O)Nc4cc(F)ccc4C)ccn3n2)cc1,68% (inactive)
17,CCc1ccc(CNC(=O)c2cc3cc(S(=O)(=O)N4CCCCC4)ccc3n2C)cc1,47% (inactive)
18,CCCC(=O)N(c1ccc2oc3c(c2c1)CCCC3)S(=O)(=O)c1cc(C)ccc1C,61% (inactive)
19,Cc1ccc(NC(=O)C(Cc2c[nH]c3ccccc23)NC(=O)OCC(C)C)cc1 (stereo unspecified),54% (inactive)
20,CCCc1cc(=O)[nH]c(SCc2nc(-c3ccc(C)cc3)no2)n1,73% (inactive)
21,CCOc1ccccc1CNS(=O)(=O)c1cnc(N)nc1,55% (inactive)
22,CC1CCN(C(=O)c2cc3n(n2)C(C(F)(F)F)CC(c2ccccc2)N3)C(C)C1 (stereo unspecified),123% (inactive)
23,Cc1ccccc1CN1c2ccccc2S(=O)(=O)c2ccccc21,73% (inactive)
24,CCCS(=O)(=O)Nc1cccc(-c2cn3ccsc3n2)c1,159% (inactive)

row,SMILES,survival
1,Cc1ccc(COc2ccc3oc(-c4ccccc4)c(C(=O)O)c3c2)cc1,54% (inactive)
2,CCOC(=O)c1c(Nc2ccc(OC)cc2)nnc(-c2ccccc2)c1-c1ccccc1,5% (active)
3,Cc1cccc(C(=O)Nc2sc3c(c2C(=O)Nc2ccccc2)CCC3)c1,67% (inactive)
4,CC(=O)Nc1cc(C(=O)NCc2ccc(C)cc2)ccc1S(=O)(=O)c1ccc(Cl)cc1,85% (inactive)
5,CCOC(=O)Cn1c(=O)n(CC2CCCO2)c2nc(-c3ccc(C)cc3)nc(C(N)=O)c21 (stereo unspecified),63% (inactive)
6,CCOc1ccc(NCc2nc3ccccc3n2CCOc2ccc(C)cc2)cc1,-20% (active)
7,Cc1scc(-c2ccccc2)[n+]1CCO,109% (inactive)
8,COc1cccc2cc(-c3nc4ccc(C)cc4[nH]3)c(=O)oc12,73% (inactive)
9,CCCCCOC(=O)CSc1ncnc2c1sc1nc(N3CCOCC3)c3c(c12)CCCC3,61% (inactive)
10,Cc1ccc(CNC(=O)CSc2nc3n[nH]c(C)c3c(=N)n2-c2cccc(C)c2)cc1,133% (inactive)
11,Cc1ccc(C)c(N2CCN(C(=O)CSCc3ccccc3Cl)CC2)c1,82% (inactive)
12,COc1ccc(-c2nc3sc(CCNS(=O)(=O)c4c(C)cc(C)cc4C)c(C)n3n2)cc1,-3% (active)
13,CCOC(=O)C1CCCN(C(=O)c2nn(-c3ccc(OC)cc3)c(=O)c3c2c2ccccc2n3C)C1 (stereo unspecified),125% (inactive)
14,CCOc1ccc(NC(=O)CSc2nnc(-c3ccc(C)cc3)c(-c3ccc(C)cc3)n2)cc1,115% (inactive)
15,O=C(Nc1ccc2nn(-c3ccccc3)nc2c1)c1cc2ccccc2o1,80% (inactive)
16,CCc1ccc(CNC(=O)c2sc3ncccc3c2-n2c(C)ccc2C)cc1,-3% (active)
17,CN(Cc1ccccc1)c1ccc(-c2nc(-c3ccccn3)no2)cc1[N+](=O)[O-],67% (inactive)
18,Cc1c(Cl)cccc1NC(=O)Cn1cnc2nc3c(cc2c1=O)CCCC3,131% (inactive)
19,COc1ccc(CCNC(=O)Cn2c(-c3ccc(F)cc3)cc(C(C)=O)c2C)cc1OC,54% (inactive)
20,Cc1ccc(C)c(NC(=O)Nc2cccc(-c3cn4cccnc4n3)c2)c1,71% (inactive)
21,Cc1ccc(-c2nnc(SCc3ccccc3C)o2)cc1,-4% (active)
22,CC(C)(C)OC(=O)N1CCC(c2c(C(=O)NCCN3CCc4ccccc4C3)cnn2-c2ccc(F)cc2F)CC1,81% (inactive)
23,O=C(COc1ccc(Cl)cc1)Nc1nnc(S(=O)(=O)N2CCc3ccccc32)s1,12% (active)
24,CCOC(=O)c1c(NC(=O)COc2cccc(C)c2C)sc2c1CCC(CC)C2 (stereo unspecified),78% (inactive)
